According to PubChem BioAssay (NCI):
Compounds without any hit were thinned out: in the full panel of roughly 79,000, 15% have a hit. Activity calls are given as the source filed them. Rule as the data show it: active = growth inhibition above about 70%; inactive = the rest.

Legend:
[1] = NCI Yeast Anticancer Drug Screen. Data for the sgs1 strain (AID 173);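 also: 0% = growth of vehicle-only control cultures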; settings: S. cerevisiae sgs1 mutant, hits give high values
Method in brief: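 Vehicle-treated cultures served as reference for growth inhibition of a yeast strain altered in DNA damage repair or cell cycle control after compound exposure.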

[2] = NCI Yeast Anticancer Drug Screen. Data for the mlh1 rad18 strain (AID 175); settings: S. cerevisiae mlh1 rad18 strain growth inhibition, hits give high values
Method in brief: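 Inhibition values reflect reduced growth of mutant yeast versus vehicle-treated controls following compound exposure; the mutations affect DNA damage repair.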

[3] = NCI Yeast Anticancer Drug Screen. Data for the rad18 strain (AID 177); settings: S. cerevisiae rad18 mutant growth inhibition, hits give high values
Method in brief: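 Steps: expose repair-mutant yeast to compound; measure growth; express as inhibition relative to vehicle control.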

[4] = NCI Yeast Anticancer Drug Screen. Data for the rad52 strain (AID 147);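 also: 0% = growth of vehicle-treated control cultures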; settings: S. cerevisiae rad52 mutant growth inhibition, hits give high values
Method in brief: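 Inhibition of yeast growth, referenced to vehicle controls, was the measured output for a strain with defective DNA damage repair.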

[5] = NCI Yeast Anticancer Drug Screen. Data for the wt1 strain (AID 149);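 also: 0% = growth of vehicle-treated wt1 cultures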; settings: S. cerevisiae wt1 strain (SPY 50644) growth inhibition, hits give high values
Method in brief: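 Using yeast strain wt1, compound-induced growth inhibition was determined against vehicle-treated cultures.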

[6] = NCI Yeast Anticancer Drug Screen. Data for the rad50EPP+ strain (AID 151);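 also: 0% = growth of vehicle-treated control cultures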; settings: S. cerevisiae rad50 mutant strain, hits give high values
Method in brief: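 Genetically defined yeast (rad50EPP+, DNA damage repair alteration) is grown with compound, and inhibition of growth is expressed relative to vehicle-treated controls.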

[7] = NCI Yeast Anticancer Drug Screen. Data for the mgt1 strain (AID 153); settings: S. cerevisiae mgt1 mutant growth inhibition, hits give high values
Method in brief: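 In the mgt1 strain, test compounds were added and growth inhibition was determined relative to vehicle-treated controls.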

[8] = NCI Yeast Anticancer Drug Screen. Data for the rad50 strain (AID 155);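 also: 0% = growth of vehicle-only cultures of the same strain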; settings: S. cerevisiae rad50 strain growth inhibition, hits give high values
Method in brief: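 Relative growth inhibition (compound vs vehicle) was measured in yeast with a defined repair-gene alteration.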

[9] = NCI Yeast Anticancer Drug Screen. Data for the mec2-1 strain (AID 157); settings: S. cerevisiae mec2-1 strain, hits give high values
Method in brief: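 Each compound was tested on mec2-1 yeast, a strain altered in DNA damage repair or cell cycle control. Growth inhibition is reported relative to vehicle.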

[10] = NCI Yeast Anticancer Drug Screen. Data for the rad14 strain (AID 159);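 also: 0% = growth of vehicle-treated control cultures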; settings: S. cerevisiae rad14 strain growth inhibition, hits give high values
Method in brief: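 Screen for anticancer potential: a yeast strain altered in DNA damage repair is grown with compound, and reduced growth is quantified against vehicle controls.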

[11] = NCI Yeast Anticancer Drug Screen. Data for the sgs1 mgt1 strain (AID 161);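 also: 0% = growth of cultures given vehicle only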; settings: S. cerevisiae sgs1 mgt1 strain, hits give high values
Method in brief: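 Genetically altered yeast, compound exposure, growth inhibition relative to vehicle.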

[12] = NCI Yeast Anticancer Drug Screen. Data for the CLN2oe strain (AID 163);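 also: 0% = growth of vehicle-only control cultures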; settings: S. cerevisiae CLN2oe strain, hits give high values
Method in brief: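 First, the altered yeast strain was treated with each compound; second, its growth was measured; finally, inhibition was derived by comparison with vehicle controls.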

[13] = NCI Yeast Anticancer Drug Screen. Data for the bub3 strain (AID 167); settings: S. cerevisiae bub3 mutant strain, hits give high values
Method in brief: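 Screening used yeast with an engineered genetic alteration affecting cell cycle control. Compound-exposed cultures were compared with vehicle cultures, and reduced growth was taken as inhibition.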

[14] = NCI Yeast Anticancer Drug Screen. Data for the wt2 strain (AID 169);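 also: 0% = growth of vehicle-treated yeast cultures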; settings: S. cerevisiae wt2 strain growth inhibition, hits give high values
Method in brief: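 The panel's yeast strains carry defined changes in DNA repair or cell cycle genes. Each strain is grown with compound, and growth loss is scored relative to vehicle.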

[15] = NCI Yeast Anticancer Drug Screen. Data for the mlh1 strain (AID 171);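 also: 0% = growth of vehicle-treated control cultures of the same strain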; settings: S. cerevisiae mlh1 strain growth inhibition, hits give high values
Method in brief: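 Inhibition values reflect reduced yeast growth in the presence of compound, referenced to vehicle controls, using a strain chosen for its alteration in DNA repair or cell cycle control.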

[16] = NCI Yeast Anticancer Drug Screen. Data for the cln2 rad14 strain (AID 165);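 also: 0% = growth equal to vehicle treated cultures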; settings: S. cerevisiae cln2 rad14 strain, hits give high values
Method in brief: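 Test compounds were added to cln2 rad14 yeast cultures; inhibition of growth was then determined by comparison with vehicle treatment.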

[17] = at 5.0 µM (retest, dose inferred, filed as 0.5)
[18] = at 50.0 µM (retest, dose inferred, filed as 5.0)

Measured: growth inhibition

COc1ccc(Br)c(C(=O)Sc2nnnn2-c2cccc(Cl)c2)c1
active: [1]; at 100.0 µM 94% | [2]; at 50.0 µM 85% | [3]; at 100.0 µM 93%
inactive: [1]; at 1.2 µM 2% | [1]; at 3.7 µM 2% | [1]; at 11.0 µM 11% | [1]; at 33.0 µM 49% | [2]; [17] 47% | [2]; [18] 67% | [3]; at 1.2 µM -24% | [3]; at 3.7 µM -10% | [3]; at 11.0 µM -8% | [3]; at 33.0 µM 52%

Cc1ccc(NN(NC(=O)OC(C)C)C(=O)OC(C)C)cc1
active: [2]; at 50.0 µM 78.8%
inactive: [4]; at 1.2 µM -2% | [4]; at 3.7 µM -2% | [4]; at 11.0 µM 0% | [4]; at 33.0 µM 8% | [4]; at 100.0 µM 17% | [5]; at 1.2 µM 2% | [5]; at 3.7 µM 7% | [5]; at 11.0 µM 4% | [5]; at 33.0 µM 7% | [5]; at 100.0 µM 11% | [6]; at 1.2 µM 5% | [6]; at 3.7 µM 13% | [6]; at 11.0 µM 25% | [6]; at 33.0 µM 50% | [6]; at 100.0 µM 64% | [7]; at 1.2 µM 0% | [7]; at 3.7 µM -3% | [7]; at 11.0 µM 1% | [7]; at 33.0 µM 14% | [7]; at 100.0 µM 13% | [8]; at 1.2 µM -1% | [8]; at 3.7 µM 0% | [8]; [17] 3% | [8]; at 11.0 µM -1% | [8]; at 33.0 µM 8% | [8]; [18] 35% | [8]; at 50.0 µM 23.1% | [8]; at 100.0 µM 13% | [9]; at 1.2 µM 3% | [9]; at 3.7 µM 5% | [9]; [17] 1% | [9]; at 11.0 µM 8% | [9]; at 33.0 µM 13% | [9]; [18] 5% | [9]; at 50.0 µM 6.1% | [9]; at 100.0 µM 15% | [10]; at 1.2 µM -2% | [10]; at 3.7 µM -1% | [10]; at 11.0 µM -1% | [10]; at 33.0 µM 1% | [10]; at 100.0 µM 8% | [11]; [17] 15% | [11]; [18] 19% | [11]; at 50.0 µM 29.6% | [12]; at 1.2 µM -3% | [12]; at 3.7 µM -11% | [12]; at 11.0 µM -5% | [12]; at 33.0 µM 1% | [12]; at 100.0 µM 5% | [13]; at 1.2 µM -5% | [13]; at 3.7 µM -3% | [13]; [17] 17% | [13]; at 11.0 µM -1% | [13]; at 33.0 µM 6% | [13]; [18] 38% | [13]; at 50.0 µM 2.1% | [13]; at 100.0 µM 17% | [14]; at 1.2 µM -1% | [14]; at 3.7 µM -1% | [14]; at 11.0 µM 0% | [14]; at 33.0 µM 7% | [14]; at 100.0 µM 11% | [15]; at 1.2 µM 0% | [15]; at 3.7 µM 2% | [15]; at 11.0 µM 5% | [15]; at 33.0 µM 7% | [15]; at 100.0 µM 8% | [1]; at 1.2 µM 1% | [1]; at 3.7 µM 1% | [1]; at 11.0 µM 5% | [1]; at 33.0 µM 14% | [1]; at 100.0 µM 15% | [2]; [17] 16% | [2]; [18] 62% | [3]; at 1.2 µM -3% | [3]; at 3.7 µM -4% | [3]; at 11.0 µM 1% | [3]; at 33.0 µM 12% | [3]; at 100.0 µM 21%

O=C(NNc1ccnc2cc(Cl)ccc12)/C(=C\c1ccccc1Cl)NC(=O)c1ccccc1
inactive: [4]; at 1.2 µM 15% | [4]; at 3.7 µM 11% | [4]; at 11.0 µM 40% | [4]; at 33.0 µM 38% | [4]; at 100.0 µM 38% | [5]; at 1.2 µM -80% | [5]; at 3.7 µM -1% | [5]; at 11.0 µM 6% | [5]; at 33.0 µM 21% | [5]; at 100.0 µM 28% | [6]; at 1.2 µM 17% | [6]; at 3.7 µM 55% | [7]; at 1.2 µM 2% | [7]; at 3.7 µM 23% | [7]; at 11.0 µM 32% | [7]; at 33.0 µM 61% | [7]; at 100.0 µM 62% | [8]; at 1.2 µM -1% | [8]; at 3.7 µM 4% | [8]; [17] -11% | [8]; at 11.0 µM 14% | [8]; at 33.0 µM 33% | [8]; [18] -18% | [8]; at 100.0 µM 30% | [9]; at 1.2 µM -5% | [9]; at 3.7 µM -1% | [9]; [17] -16% | [9]; at 11.0 µM -1% | [9]; at 33.0 µM 20% | [9]; [18] -30% | [9]; at 50.0 µM 39.6% | [9]; at 100.0 µM 14% | [10]; at 1.2 µM -2% | [10]; at 3.7 µM 1% | [10]; at 11.0 µM 1% | [10]; at 33.0 µM 3% | [10]; at 100.0 µM 0% | [11]; [17] -8% | [11]; [18] -37% | [16]; [17] 8% | [16]; [18] 22% | [16]; at 50.0 µM 55.4% | [13]; at 1.2 µM 0% | [13]; at 3.7 µM 14% | [13]; [17] 5% | [13]; at 11.0 µM 50% | [14]; at 1.2 µM 4% | [14]; at 3.7 µM 28% | [14]; at 11.0 µM 45% | [14]; at 33.0 µM 38% | [14]; at 100.0 µM 31% | [15]; at 1.2 µM -1% | [15]; at 3.7 µM 0% | [15]; at 11.0 µM 7% | [15]; at 33.0 µM 26% | [15]; at 100.0 µM 24% | [1]; at 1.2 µM 1% | [1]; at 3.7 µM 6% | [1]; at 11.0 µM 13% | [1]; at 33.0 µM 38% | [1]; at 100.0 µM 38% | [2]; [17] -13% | [2]; [18] 7% | [3]; at 1.2 µM -1% | [3]; at 3.7 µM 10% | [3]; at 11.0 µM 34% | [3]; at 33.0 µM 64% | [3]; at 100.0 µM 67%
active: [6]; at 11.0 µM 91% | [6]; at 33.0 µM 95% | [6]; at 100.0 µM 89% | [8]; at 50.0 µM 86.1% | [11]; at 50.0 µM 73% | [13]; at 33.0 µM 76% | [13]; [18] 80% | [13]; at 50.0 µM 85.8% | [13]; at 100.0 µM 76% | [2]; at 50.0 µM 90.1%
